Laboratory results taken from PubChem BioAssay AID743060 (The Scripps Research Institute Molecular Screening Center, 2013).

experiment: inhibitors of T. brucei MetRS aminoacylation, late-stage follow-up, biochemical, radioactivity, round 1 (AID 743060); conditions: purified enzyme, radiolabel aminoacylation, scintillation, 2 h; at 10 µM; stronger effect = higher value

In order of falling inhibition:
1. CN(Cc1cc(Cl)cc(Cl)c1)[C@H]1C[C@H]2c3[nH]c4ccccc4c3CCN2C(=O)[C@H]1CO  101%
2. COc1ccc(CCN(C(=S)Nc2ccccc2)C2CC(=O)N(c3ccc(Cl)cc3)C2=O)cc1 (centres undefined)  99.4%
3. CN1CC(=O)N2C(c3cccc([N+](=O)[O-])c3)c3[nH]c4ccccc4c3C[C@H]2C1=O (some centres undefined)  96.7%
4. CC(C)OCCCN1CC(=O)N2C(c3cccc([N+](=O)[O-])c3)c3[nH]c4ccccc4c3C[C@H]2C1=O (some centres undefined)  93.1%
5. CN(CC(=O)Nc1ccc(Cl)cc1)C(=O)c1ccc(-n2cncn2)c([N+](=O)[O-])c1  92.5%
6. O=C(Cn1cnc2ccccc21)Nc1cccc([N+](=O)[O-])c1  91.9%
7. COc1ccc(CNC(=O)CSc2nnc3c(n2)[nH]c2ccc(F)cc23)cc1  89.6%
8. O=C(NCc1nc2ccccc2[nH]1)C1=C[C@@H](c2csc3ccccc23)C[C@@H](OCCCCO)O1  89.2%
9. CC(C)(C)[C@@H]1C=C(C(=O)NCc2nc3ccccc3[nH]2)O[C@H](OCc2ccc(CO)cc2)C1  84.8%
10. CC(C)(C)[C@H]1C=C(C(=O)NCc2nc3ccccc3[nH]2)O[C@@H](OCc2ccc(CO)cc2)C1  83.8%
11. O=C(N/C(=C\c1cccnc1)c1nc2ccccc2[nH]1)c1cccc(Br)c1  71.7%
12. Cc1ccc2[nH]c3nc(SCC(=O)Nc4ccc(C(F)(F)F)cc4)nnc3c2c1  15.1%
13. Cc1cccc(NC(=O)C2CC(=O)n3c(nc4ccccc43)N2)c1 (centres undefined)  8.95%
14. CCCCn1c(CCNC(=O)c2ccc(F)cc2)nc2ccccc21  2.32%
15. Cc1cccc(C(=O)NCCc2nc3ccccc3n2CCOc2ccccc2)c1  0.31%
16. O=C1CC(NCCc2ccccc2)C(=O)N1c1ccc(Br)cc1 (centres undefined)  -9%
17. CCN(CC)C(=O)C(=O)c1cn(CC(=O)Nc2ccccc2OC)c2ccccc12  -11.4%
18. COc1ccccc1NC(=O)Cn1cc(C(=O)C(=O)N2CCOCC2)c2ccccc21  -13.7%
19. CC(=O)N(CCc1ccccc1)C1CC(=O)N(c2ccc(Cl)cc2)C1=O (centres undefined)  -17.1%
